For six molecules, outcome and AC50 results are on record in PubChem BioAssay (EPA / NIEHS).

Molecules are shown by their SMILES. Records with an inconclusive call do not appear. Calls of active or inactive are those of the source. Rule for the calls, unless noted: active = hit-call score of the fitted dose curve at least 0.9, where 1 is the maximum; inconclusive = response in the unintended direction; inactive = score below 0.9.

The nature of experiment [1]: ATG_PPRE_CIS: Attagene CIS-FACTORIAL HepG2 Assay for human Peroxisome Proliferator-activated Response Element (PPRE) (AID 2282958; active = hit-call score of the fitted dose curve at least 0.9, where 1 is the maximum; inactive = score below 0.9). As to conditions: HepG2 PPRE cis-element reporter, Attagene transcription factor profiling; actives raise or lower the signal. Put shortly: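 Endogenous PPRE-driven transcription is measured in HepG2 cells carrying transfected multi-reporter constructs. Reporter transcripts are quantified by RT-PCR, HpaI digestion and capillary electrophoresis 24 h after dosing. DMSO baseline, bidirectional fit.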

A short description of experiment [2]: ATG_VDRE_CIS: Attagene CIS-FACTORIAL HepG2 Assay for human Vitamin D Receptor Element (VDRE) (AID 2282968; active = hit-call score of the fitted dose curve at least 0.9, where 1 is the maximum; inactive = score below 0.9). To be noted: HepG2 VDRE cis-reporter transcription, actives raise or lower the signal. Put shortly:
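Steps: transfect HepG2 with multiple reporter transcription units; dose chemicals 24 h; isolate RNA; RT-PCR; label with 6-FAM primer extension; HpaI digest; capillary electrophoresis. Curves fitted both directions against DMSO.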

The target of experiment [3] is Nuclear receptor subfamily 1 group I member 3 (Homo sapiens) (UniProt Q14994). As to the kind of experiment: ATG_CAR_TRANS: Attagene TRANS-FACTORIAL HepG2 Assay for human Constitutive Androstane Receptor (CAR) (AID 2282969).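 Note: activators raise reporter mRNA above DMSO so AC50 marks induction.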 As to conditions: HepG2 Attagene TRANS-FACTORIAL CAR reporter. Put shortly: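 Steps: transient transfection of HepG2 with multiple GAL4-UAS reporter units; 24 h compound incubation; RNA isolation, RT-PCR, 6-FAM primer extension, HpaI digest; capillary electrophoresis. Gain-of-signal relative to DMSO negative control.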
Nuclear receptor subfamily 1 group I member 3 (Homo sapiens), sequence (Q14994 whole entry, looked up, the tested form may be a part): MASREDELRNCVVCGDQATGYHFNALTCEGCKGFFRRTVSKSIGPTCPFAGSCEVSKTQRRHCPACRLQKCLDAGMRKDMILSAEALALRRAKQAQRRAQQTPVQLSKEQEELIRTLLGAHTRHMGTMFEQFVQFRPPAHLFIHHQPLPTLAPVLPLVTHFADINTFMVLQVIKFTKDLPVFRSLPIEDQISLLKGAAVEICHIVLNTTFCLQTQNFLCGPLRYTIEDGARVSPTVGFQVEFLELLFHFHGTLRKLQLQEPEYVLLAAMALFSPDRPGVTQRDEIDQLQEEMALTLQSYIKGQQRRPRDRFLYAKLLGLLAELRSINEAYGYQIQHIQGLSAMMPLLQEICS

Experiment [4] can be described thus: ATG_GAL4_TRANS: Attagene TRANS-FACTORIAL HepG2 Assay for GAL4 (Internal Marker) (AID 2282976). To be noted: HepG2 Attagene TRANS GAL4 internal marker reporter. The gist of the method:
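First, HepG2 cells were transfected with reporter units under GAL4-UAS control. Next, they were treated with chemical for 24 h. Finally, RNA was reverse-transcribed, PCR-amplified, FAM-labelled and resolved by capillary electrophoresis, with induction scored against DMSO.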

Experiment [5] addresses Glucocorticoid receptor (Homo sapiens) (UniProt P04150). Nature of the experiment: ATG_GR_TRANS: Attagene TRANS-FACTORIAL HepG2 Assay for human Glucocorticoid Receptor (GR) (AID 2282978).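 Note: activators score as hits since higher reporter transcript over DMSO is fitted.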 As to conditions: HepG2 Attagene TRANS GR reporter, mRNA transcription. The gist of the method:
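Readout is reporter transcript from a chimeric GR-Gal4 acting on GAL4-UAS in transfected human HepG2 liver cells after 24 h exposure, quantified by RT-PCR and capillary electrophoresis. Activation fitted upward against DMSO.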

Experiment [6] deals with human RAR-related Orphan Receptor beta (RORb), RORB (gene 6096) (UniProt Q92753). As to the kind of experiment: ATG_RORb_TRANS: Attagene TRANS-FACTORIAL HepG2 Assay for human RAR-related Orphan Receptor beta (RORb) (AID 2283010). The gist of the method:
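Transfect HepG2 with multiple GAL4-UAS reporter transcription units; dose chemicals for 24 h; isolate RNA, reverse-transcribe and PCR-amplify reporter sequences; label, digest and resolve fragments by capillary electrophoresis; fit increases relative to DMSO.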

Experiment [7] deals with human Vitamin D Receptor (VDR), VDR (gene 7421) (UniProt P11473). Nature of the experiment: ATG_VDR_TRANS: Attagene TRANS-FACTORIAL HepG2 Assay for human Vitamin D Receptor (VDR) (AID 2283022). Put shortly: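 Steps: transfect HepG2 with GAL4-UAS-driven reporter constructs; dose compounds 24 h; isolate RNA, reverse-transcribe, PCR-amplify with 6-FAM-labelled primer extension and HpaI digestion; quantify fragments by capillary electrophoresis relative to DMSO.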
human Vitamin D Receptor (VDR), VDR (gene 7421), sequence (P11473 whole entry, looked up, the tested form may be a part): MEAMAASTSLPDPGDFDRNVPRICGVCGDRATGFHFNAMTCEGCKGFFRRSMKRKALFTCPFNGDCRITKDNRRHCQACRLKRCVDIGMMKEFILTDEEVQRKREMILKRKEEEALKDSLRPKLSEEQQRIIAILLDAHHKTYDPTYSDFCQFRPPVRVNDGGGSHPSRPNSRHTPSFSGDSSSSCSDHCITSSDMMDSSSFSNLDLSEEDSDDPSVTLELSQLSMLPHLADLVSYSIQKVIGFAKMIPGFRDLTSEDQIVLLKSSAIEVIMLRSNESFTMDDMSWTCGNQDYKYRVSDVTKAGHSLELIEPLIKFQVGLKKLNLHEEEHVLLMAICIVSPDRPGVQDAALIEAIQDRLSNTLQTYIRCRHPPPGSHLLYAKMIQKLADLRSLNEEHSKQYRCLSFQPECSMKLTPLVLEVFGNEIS

The nature of experiment [8]: TOX21_p53_BLA_p4_viability: Viability Assessment in the Tox21 HCT-116 p53 Agonism Beta-lactamase Assay, Phase 4 (AID 2283597).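 Note: hits lower the luminescence signal meaning cytotoxicity.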 The gist of the method: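 Readout: ATP luminescence (CellTiter-Glo), measured 30 min after reagent addition at RT. The reagent followed a 2 h CCF4-AM incubation, and the cells had been exposed to compound for 16 h at 37C.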
The nature of experiment [9]: ACEA_ER_AUC_viability: ACEA Biosciences xCELLigence Real-Time Cell Analysis on Estrogen Receptor Agonism for Viability (AID 2283782).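 Note: hit means loss of impedance signal meaning reduced cell growth or viability.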 The gist of the method:
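Continuous-exposure impedance cell analysis uses T-47D cells in charcoal-stripped serum, eight 1:4 dilutions topping at 100 uM final, biological duplicate. Area under the growth curve at 80 h is fitted against DMSO baseline.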

The nature of experiment [10]: CCTE_Harrill_HTTr_Viability_MCF7: CCTE's 6-hour Cell Viability Assessment for the High-Throughput Transcriptomics (HTTr) Platform, in MCF-7 cells cultured in DMEM + 10% fetal bovine serum, Harrill Lab (AID 2284010; active = hit-call score of the fitted dose curve at least 0.9, where 1 is the maximum; inactive = score below 0.9). The gist of the method: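 Read-out is propidium iodide gain of signal by high-content imaging, reflecting membrane integrity loss. Measurements are taken 6 h after dosing, eight concentrations per chemical, with DMSO serving as baseline for bidirectional curve fitting.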

Experiment [11] can be described thus: CCTE_Harrill_HTTr_Apoptosis_MCF7: CCTE's 6-hour Apoptosis Assessment for the High-Throughput Transcriptomics (HTTr) Platform, in MCF-7 cells cultured in DMEM + 10% fetal bovine serum, Harrill Lab (AID 2284011; active = hit-call score of the fitted dose curve at least 0.9, where 1 is the maximum; inactive = score below 0.9). Put shortly:
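MCF-7 (DMEM + 10% FBS), 384-well; 8-pt dilution series, 6 h chemical exposure; caspase-3/7 activation via CellEvent Caspase 3/7 Green, HCI; bidirectional fit vs DMSO.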

Experiment [12] has as its target Oxysterols receptor LXR-alpha (Homo sapiens) (UniProt Q13133). Nature of the experiment: ATG_LXRa_TRANS: Attagene TRANS-FACTORIAL HepG2 Assay for human Liver X Receptor alpha (LXRa) (AID 2282980). As to conditions: HepG2 Attagene TRANS reporter, LXRa transactivation. Put shortly:
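Transfect HepG2 with GAL4-UAS multiplex reporter constructs (TRANS format, chimeric receptor-GAL4); treat 24 h; extract RNA, reverse-transcribe, PCR-amplify, FAM-label, HpaI-digest; resolve fragments by capillary electrophoresis. Upward response vs DMSO.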

Experiment [13] addresses Oxysterols receptor LXR-beta (Homo sapiens) (UniProt P55055). Nature of the experiment: ATG_LXRb_TRANS: Attagene TRANS-FACTORIAL HepG2 Assay for human Liver X Receptor beta (LXRb) (AID 2282981). As to conditions: HepG2 Attagene TRANS GAL4-LXRb reporter, mRNA. Put shortly:
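Measures induction of a Gal4-driven reporter transcript in HepG2 cells expressing an exogenous LXRb-Gal4 fusion. Cells are exposed to compound for 24 h before RNA isolation and RT-PCR with capillary electrophoresis detection.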

The nature of experiment [14]: ATG_M_06_TRANS: Attagene TRANS-FACTORIAL HepG2 Assay for M06 Transcription Factor (Internal Marker) (AID 2282983).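 Note: reporter transcript level by RT-PCR then capillary electrophoresis fluorescence.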 To be noted: HepG2 Attagene TRANS M06 internal marker reporter. The gist of the method: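 Background control endpoint: reporter mRNA from transiently transfected HepG2 after 24 h dosing, detected by RT-PCR with capillary electrophoresis fluorescence. Analysed for gain versus DMSO.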

Experiment [15] can be described thus: ATG_M_19_TRANS: Attagene TRANS-FACTORIAL HepG2 Assay for M19 Transcription Factor (Internal Marker) (AID 2282974). To be noted: HepG2 Attagene TRANS-FACTORIAL M19 internal marker reporter. The gist of the method:
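Background-control readout: after 24 h chemical exposure of transfected HepG2 carrying GAL4-driven reporter units, RNA was reverse-transcribed, amplified, fluorescently labeled and sized by capillary electrophoresis; gain-of-signal fit against DMSO.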

In experiment [16] the target is human Peroxisome Proliferator-activated Receptor delta (PPARd), PPARD (gene 5467) (UniProt Q03181). As to the kind of experiment: ATG_PPARd_TRANS: Attagene TRANS-FACTORIAL HepG2 Assay for human Peroxisome Proliferator-activated Receptor delta (PPARd) (AID 2283002). Put shortly: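 HepG2 cells transiently transfected with multiplexed GAL4-UAS reporter units and exogenous chimeric NR-Gal4 proteins; 24 h compound exposure. Reporter mRNA measured by RT-PCR, 6-FAM labelling, HpaI digestion and capillary electrophoresis; gain of signal versus DMSO.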
human Peroxisome Proliferator-activated Receptor delta (PPARd), PPARD (gene 5467), sequence (Q03181 whole entry, looked up, the tested form may be a part): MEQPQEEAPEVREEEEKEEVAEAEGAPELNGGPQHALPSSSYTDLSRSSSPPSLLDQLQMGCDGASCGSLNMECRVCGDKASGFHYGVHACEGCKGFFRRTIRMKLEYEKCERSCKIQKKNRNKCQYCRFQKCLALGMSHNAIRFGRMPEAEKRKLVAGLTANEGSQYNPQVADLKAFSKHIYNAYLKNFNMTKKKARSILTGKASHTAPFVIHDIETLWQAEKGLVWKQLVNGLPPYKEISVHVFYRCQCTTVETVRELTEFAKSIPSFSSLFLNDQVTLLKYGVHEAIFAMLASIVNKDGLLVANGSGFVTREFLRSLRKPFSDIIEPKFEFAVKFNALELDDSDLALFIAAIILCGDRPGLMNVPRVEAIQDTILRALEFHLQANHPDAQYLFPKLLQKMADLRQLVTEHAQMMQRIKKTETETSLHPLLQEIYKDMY

Experiment [17] concerns the target Peroxisome proliferator-activated receptor gamma (Homo sapiens) (UniProt P37231). As to the kind of experiment: ATG_PPARg_TRANS: Attagene TRANS-FACTORIAL HepG2 Assay for human Peroxisome Proliferator-activated Receptor-gamma (PPARg) (AID 2283007). The gist of the method: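 After 24 h of chemical exposure, transfected HepG2 cells carrying PPARγ-Gal4 chimera reporter constructs are lysed for RNA. Reporter transcripts are measured by RT-PCR and capillary electrophoresis with fluorescent labelling, and gain of signal is fitted versus DMSO.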

The target in experiment [18] is Retinoic acid receptor RXR-alpha (Homo sapiens) (UniProt P19793). As to the kind of experiment: ATG_RXRa_TRANS: Attagene TRANS-FACTORIAL HepG2 Assay for human Retinoid X Receptor alpha (RXRa) (AID 2283012). The gist of the method: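 Measures exogenous chimeric NR-GAL4 activity in transfected HepG2 liver cells after 24 h of dosing. Induced reporter mRNA was detected by RT-PCR with capillary electrophoresis, and gain of signal was analysed against DMSO.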
Retinoic acid receptor RXR-alpha (Homo sapiens), sequence (P19793 whole entry, looked up, the tested form may be a part): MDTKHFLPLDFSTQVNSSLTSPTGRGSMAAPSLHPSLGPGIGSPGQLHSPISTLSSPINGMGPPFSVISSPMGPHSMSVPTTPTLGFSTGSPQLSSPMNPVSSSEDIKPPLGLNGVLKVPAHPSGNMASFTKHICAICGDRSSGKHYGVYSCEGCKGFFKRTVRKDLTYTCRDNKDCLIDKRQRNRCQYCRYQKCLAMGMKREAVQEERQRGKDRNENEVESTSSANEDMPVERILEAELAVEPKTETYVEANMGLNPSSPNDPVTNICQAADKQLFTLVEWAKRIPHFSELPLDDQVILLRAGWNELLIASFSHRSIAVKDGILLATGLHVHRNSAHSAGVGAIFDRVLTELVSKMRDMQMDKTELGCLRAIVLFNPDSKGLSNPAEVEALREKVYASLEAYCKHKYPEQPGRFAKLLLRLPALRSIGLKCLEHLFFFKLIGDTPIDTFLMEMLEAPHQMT

In experiment [19] the target is human Thyroid Receptor alpha (THRa1), THRA (gene 7067) (UniProt P10827). Nature of the experiment: ATG_THRa1_TRANS: Attagene TRANS-FACTORIAL HepG2 Assay for human Thyroid Receptor alpha (THRa1) (AID 2283014). The gist of the method: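 Reporter transcript induction, read by capillary electrophoresis of 6-FAM-labelled RT-PCR products, reflects activity of a transfected THRa1-Gal4 fusion in HepG2 liver cells. Cells were dosed for 24 h; activity was fitted in the positive direction against DMSO.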
human Thyroid Receptor alpha (THRa1), THRA (gene 7067), sequence (P10827 whole entry, looked up, the tested form may be a part): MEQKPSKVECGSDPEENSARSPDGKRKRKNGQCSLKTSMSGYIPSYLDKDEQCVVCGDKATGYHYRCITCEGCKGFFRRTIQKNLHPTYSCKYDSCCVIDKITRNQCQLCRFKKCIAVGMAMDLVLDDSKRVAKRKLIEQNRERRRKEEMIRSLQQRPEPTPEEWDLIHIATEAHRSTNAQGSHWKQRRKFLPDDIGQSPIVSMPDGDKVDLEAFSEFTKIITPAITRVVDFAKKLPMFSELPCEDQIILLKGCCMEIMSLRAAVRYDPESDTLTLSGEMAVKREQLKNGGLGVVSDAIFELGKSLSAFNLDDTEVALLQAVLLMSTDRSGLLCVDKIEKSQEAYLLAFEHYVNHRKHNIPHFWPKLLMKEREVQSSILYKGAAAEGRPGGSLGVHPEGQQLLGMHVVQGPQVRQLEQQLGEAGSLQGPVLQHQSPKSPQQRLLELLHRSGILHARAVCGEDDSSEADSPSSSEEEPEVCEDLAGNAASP

The target of experiment [20] is Bile acid receptor (Homo sapiens) (UniProt Q96RI1). Nature of the experiment: ATG_FXR_TRANS: Attagene TRANS-FACTORIAL HepG2 Assay for Farnesoid X Receptor (FXR) (AID 2282979).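 Note: hits raise reporter mRNA above DMSO so AC50 marks FXR activation.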 As to conditions: HepG2 Attagene TRANS FXR-GAL4 reporter transcription. The gist of the method:
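Transient transfection of HepG2 with multiplexed GAL4-UAS reporter units; exogenous FXR-GAL4 chimera. Dose 24 h → TriZol RNA → oligo(dT) RT → PCR, 6-FAM primer extension, HpaI cut → CE. Gain vs DMSO.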

By AC50 is commonly meant the concentration giving half of the maximal activity seen.

Oxysterols receptor LXR-alpha (Homo sapiens), sequence (Q13133 whole entry, looked up, the tested form may be a part): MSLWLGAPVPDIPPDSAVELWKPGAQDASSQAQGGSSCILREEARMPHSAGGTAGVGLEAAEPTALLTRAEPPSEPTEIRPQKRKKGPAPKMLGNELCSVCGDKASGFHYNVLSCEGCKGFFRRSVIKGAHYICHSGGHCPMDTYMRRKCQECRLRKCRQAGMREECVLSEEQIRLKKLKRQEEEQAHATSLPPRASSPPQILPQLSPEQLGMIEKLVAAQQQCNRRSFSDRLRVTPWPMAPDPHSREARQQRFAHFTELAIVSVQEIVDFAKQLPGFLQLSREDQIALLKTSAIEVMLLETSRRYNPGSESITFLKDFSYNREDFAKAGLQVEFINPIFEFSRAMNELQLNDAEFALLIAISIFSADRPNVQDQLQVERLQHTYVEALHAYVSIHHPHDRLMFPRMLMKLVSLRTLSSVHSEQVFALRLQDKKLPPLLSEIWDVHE
Oxysterols receptor LXR-beta (Homo sapiens), sequence (P55055 whole entry, looked up, the tested form may be a part): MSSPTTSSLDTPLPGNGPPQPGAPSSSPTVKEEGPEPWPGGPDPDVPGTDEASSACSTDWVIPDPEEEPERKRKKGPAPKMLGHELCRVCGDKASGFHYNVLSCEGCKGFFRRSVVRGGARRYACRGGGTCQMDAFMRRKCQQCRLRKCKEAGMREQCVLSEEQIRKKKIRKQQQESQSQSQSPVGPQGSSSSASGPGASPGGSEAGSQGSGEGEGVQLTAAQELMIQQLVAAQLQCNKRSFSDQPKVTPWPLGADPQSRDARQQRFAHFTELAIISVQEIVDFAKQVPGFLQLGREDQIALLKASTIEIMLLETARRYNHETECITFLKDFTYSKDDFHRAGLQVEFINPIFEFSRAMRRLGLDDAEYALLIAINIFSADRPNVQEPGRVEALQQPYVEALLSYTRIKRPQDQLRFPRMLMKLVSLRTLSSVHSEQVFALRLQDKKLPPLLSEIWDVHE
Glucocorticoid receptor (Homo sapiens), sequence (P04150 whole entry, looked up, the tested form may be a part): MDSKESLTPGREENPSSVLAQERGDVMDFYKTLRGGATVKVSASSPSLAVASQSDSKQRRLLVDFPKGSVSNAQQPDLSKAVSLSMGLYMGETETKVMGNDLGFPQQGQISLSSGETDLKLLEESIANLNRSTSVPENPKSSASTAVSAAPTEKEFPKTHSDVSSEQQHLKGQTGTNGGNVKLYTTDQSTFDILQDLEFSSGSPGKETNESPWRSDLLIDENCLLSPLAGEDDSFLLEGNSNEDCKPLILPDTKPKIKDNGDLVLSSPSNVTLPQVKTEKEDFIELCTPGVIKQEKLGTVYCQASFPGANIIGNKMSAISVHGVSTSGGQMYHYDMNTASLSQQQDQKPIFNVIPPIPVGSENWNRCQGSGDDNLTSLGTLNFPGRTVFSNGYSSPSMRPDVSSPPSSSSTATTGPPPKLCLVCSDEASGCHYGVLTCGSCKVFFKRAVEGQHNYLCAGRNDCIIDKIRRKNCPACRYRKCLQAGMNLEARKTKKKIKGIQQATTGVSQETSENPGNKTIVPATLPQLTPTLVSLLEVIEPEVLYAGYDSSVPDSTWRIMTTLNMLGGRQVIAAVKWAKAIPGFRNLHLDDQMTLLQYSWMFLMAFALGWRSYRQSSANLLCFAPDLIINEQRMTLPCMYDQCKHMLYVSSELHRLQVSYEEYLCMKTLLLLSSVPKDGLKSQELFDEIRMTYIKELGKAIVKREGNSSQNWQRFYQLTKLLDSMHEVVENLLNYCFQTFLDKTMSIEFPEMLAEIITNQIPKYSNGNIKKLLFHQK
human RAR-related Orphan Receptor beta (RORb), RORB (gene 6096), sequence (Q92753 whole entry, looked up, the tested form may be a part): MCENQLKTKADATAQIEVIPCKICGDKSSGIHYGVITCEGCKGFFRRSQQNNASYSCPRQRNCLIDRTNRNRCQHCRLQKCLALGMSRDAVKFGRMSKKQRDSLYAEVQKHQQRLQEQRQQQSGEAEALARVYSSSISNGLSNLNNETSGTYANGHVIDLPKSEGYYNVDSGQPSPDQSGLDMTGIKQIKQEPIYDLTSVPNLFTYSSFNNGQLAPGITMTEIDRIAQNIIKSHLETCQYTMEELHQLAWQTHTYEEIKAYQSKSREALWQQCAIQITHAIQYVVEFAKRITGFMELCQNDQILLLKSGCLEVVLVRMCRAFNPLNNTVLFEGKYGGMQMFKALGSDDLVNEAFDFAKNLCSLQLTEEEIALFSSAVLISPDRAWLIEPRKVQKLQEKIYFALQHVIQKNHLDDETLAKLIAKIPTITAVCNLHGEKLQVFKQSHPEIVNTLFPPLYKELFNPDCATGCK
Peroxisome proliferator-activated receptor gamma (Homo sapiens), sequence (P37231 whole entry, looked up, the tested form may be a part): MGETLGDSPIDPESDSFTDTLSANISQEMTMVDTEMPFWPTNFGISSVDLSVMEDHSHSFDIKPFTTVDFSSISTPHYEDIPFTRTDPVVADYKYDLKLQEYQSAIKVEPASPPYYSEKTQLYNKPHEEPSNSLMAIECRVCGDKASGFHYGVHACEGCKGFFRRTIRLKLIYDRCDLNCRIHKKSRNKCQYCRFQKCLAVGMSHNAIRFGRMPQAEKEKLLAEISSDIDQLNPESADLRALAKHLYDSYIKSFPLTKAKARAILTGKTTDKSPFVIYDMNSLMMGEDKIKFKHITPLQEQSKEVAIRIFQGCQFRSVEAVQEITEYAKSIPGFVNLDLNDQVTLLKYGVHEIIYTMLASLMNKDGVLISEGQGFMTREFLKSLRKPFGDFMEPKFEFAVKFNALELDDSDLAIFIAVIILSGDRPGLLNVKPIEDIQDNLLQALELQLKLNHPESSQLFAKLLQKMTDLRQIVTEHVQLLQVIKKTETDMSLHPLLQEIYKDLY

On to `CC(C)CC(=O)O`, for which the molecule was classed as inactive in experiment [1], in experiment [2], in [3], in [4], in experiment [5] and in experiment [6]. The result in experiment [7], in experiment [8], in experiment [9], in experiment [10] and in experiment [11] was inactive.
On to `NC(=O)c1ccc(N)cc1`, for which the outcome in experiment [2], in [3], in [4], in experiment [12], in experiment [13] and in [14] was inactive. Besides, the outcome in [7] and in experiment [8] was inactive.
As to `CC(C)(Oc1ccc(Cl)cc1)C(=O)O`, the molecule was classed as inactive in experiment [1], in experiment [15], in experiment [12], in [16], in [18] and in experiment [19]. Further, the outcome in experiment [7], in [10] and in [11] was inactive. Moreover, the half-maximal activity concentration (AC50) in experiment [17] is 69.3 µM (active); in [9], 50 µM (active).
Turning to `C[Si](C)(C)O[Si](C)(C)O[Si](C)(C)C`, the molecule was called inactive in experiment [1], in [2], in experiment [15], in [12], in experiment [14] and in [16]. Moreover, the molecule was classed as inactive in [17] and in experiment [7].
For the molecule `CCc1cc(C(N)=S)ccn1`, the result in [2], in experiment [12], in experiment [14], in [6], in [7] and in [8] was inactive. For the same molecule, the outcome in experiment [10] and in experiment [11] was inactive.
With `O=C1NC(=O)[C@@H]2CC=CC[C@H]12`, the result in experiment [2], in experiment [4], in experiment [5], in experiment [20], in [13] and in experiment [16] was inactive. Besides, the call in [18], in experiment [19] and in experiment [7] was inactive.
